Growth data for 28 molecules are collected here from PubChem BioAssay (NCI).

About 83,000 compounds went through this panel and 20% of them were active in at least one assay; those are over-represented in the sample as a whole.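 96-well plates, one dose, 48 hours. Percent growth reported; active if below 10.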 Values without a mark were called inactive. Active and inactive are the calls of the source.

Common to all, as to assay: NCI-60 one-dose screen, 48 h (100 = growth as untreated, 0 = no growth, -100 = all killed)
Holding throughout (conditions): 10 µM unless noted

The subject of assay [1] is NCI-H23 lung.
Assay [2] concerns NCI-H226 lung.
For assay [3], the system named is NCI-H322M lung.
Assay [4] has as its system HOP-62 NSCLC.
Assay [5] concerns NCI-H460 lung.
In assay [6] the test system is HOP-92 NSCLC.
Assay [7] concerns NCI-H522 lung.
The test system of assay [8] is A549/ATCC NSCLC.
Assay [9] concerns 786-0 renal.
Assay [10] has as its system COLO 205 colon.

Consider `CCCCOc1c(N)cccc1C(=O)OCCN(CC)CC`, for which the growth is 97.1% in assay [1]; 99.8% in assay [2]; 80.7% in assay [3]; 104% in assay [4]; 105% in [5]; 95.7% in [6]. Further, the growth in assay [7] was 76.5%; in assay [8] it was 97.4%; in assay [9], 102%; in assay [10], 109%.

Take `Cc1ccc(N(CC2=NCCN2)c2cccc(O)c2)cc1`: the growth in [1] is 100%; in assay [2], 100%; in [3], 91.5%; in assay [4], 103%; in assay [5] it was 107%; in assay [6], 91.2%. In addition, the growth in assay [7] is 102%; in [8] it was 98.8%; in assay [9] it was 96.8%; in assay [10], 119%.

`CCNC(=O)Oc1ccc(/C(=C(/CC)Cc2ccccc2)c2ccc(OCCN3CCOCC3)cc2)cc1`: the growth in assay [1] was 66.8%; in assay [2] it was 59.4%; in assay [3] it was 72.8%; in assay [4], 84%; in assay [5], 44.7%; in [6], 38.6%. Further, the growth in [7] is 56.4%; in [8], 36.7%; in assay [9], 55.7%; in [10] it was 50.9%.

Take `COc1ccc(N)c(S)c1`: the growth in [1] is 92.3%; in assay [2] it was 92.8%; in assay [3], 106%; in [4], 90.5%; in assay [5], 106%; in [6], 88.4%. The growth in assay [7] was 84.5%; in assay [8], 77.1%; in assay [9] it was 107%; in assay [10], 84.5%.

With `COC(OC)C1(c2ccccc2)NC(=O)NC1=O` (stereo not drawn), the growth in [1] is 112%; in assay [2], 113%; in assay [3], 108%; in assay [4] it was 103%; in [5], 115%; in [6], 104%. In addition, the growth in assay [7] was 79.8%; in assay [8] it was 95.9%; in assay [9], 108%; in [10] it was 119%.

With `c1coc(CSc2ncnc3nc[nH]c23)c1`, the growth in [1] was 103%; in assay [2], 101%; in [3], 125%; in assay [4], 99.7%; in assay [5] it was 111%; in assay [6], 57.8%. Further, the growth is 80% in assay [7], 101% in assay [8], 97% in assay [9] and 113% in assay [10].

Regarding `NN=C(c1ccc(Cl)cc1)c1ccc(Cl)cc1`, the growth was 94.3% in assay [1]; 108% in [2]; 123% in [3]; 108% in assay [4]; 111% in assay [5]; 97% in [6]. The growth in assay [7] is 106%; in assay [8] it was 82.2%; in assay [9], 104%; in [10], 110%.

As to `Cc1ccc(-c2cc(-c3nnc(SCC(=O)c4ccccc4)o3)c3ccccc3n2)cc1`, the growth in assay [1] is 97.1%; in assay [2], 94.5%; in assay [3], 90.3%; in [4], 108%; in assay [5], 98.3%; in assay [6], 96.6%. Besides, the growth in assay [7] was 87.7%; in assay [8], 91.4%; in [9] it was 92.8%; in assay [10] it was 111%.

Consider `COc1ccc(/C=C2/C(=O)Nc3cc(Cl)c(-c4csc(N)n4)cc32)cc1`, for which the growth in assay [1] was 58%; in [2], 69.2%; in assay [3], 68.3%; in [4], 50.1%; in [5], 42.7%; in [6] it was 43.1%. For the same molecule, the growth in assay [7] was 21.6%; in assay [8], 48.5%; in assay [9] it was 62.3%; in [10] it was 33.7%.

Regarding `COCCNC(C(=O)c1ccccc1)c1ccccc1` (stereo not drawn), the growth in assay [1] is 103%; in assay [2] it was 91%; in assay [3], 100%; in assay [4], 100%; in [5], 108%; in assay [6], 85.7%. Also, the growth was 107% in assay [7], 99.8% in assay [8], 92.5% in assay [9] and 117% in assay [10].

Consider `Nc1ncnc2c1c(-c1ccc(Oc3ccccc3)cc1)nn2C[C@@H]1SSC[C@H]1O`, for which the growth in assay [1] is 40.6%; in [2], -3.02% (active); in assay [3], 36.9%; in [4], 37.6%; in assay [5] it was 3.61% (active); in assay [6], -6.86% (active). Moreover, the growth in assay [7] was 10.1%; in [8], 21.4%; in [9] it was 42.7%; in assay [10], 52%.

For the molecule `O=C(O)c1cc2ccccc2cc1Nc1ccccc1`, the growth in [1] is 84.6%; in assay [2], 93.8%; in assay [3], 108%; in [4] it was 82.3%; in [5], 91.8%; in [6] it was 91.3%. Also, the growth is 80.6% in assay [7], 87.6% in assay [8], 101% in assay [9] and 122% in assay [10].

Take `Cc1cc(NCCN(C(C)C)C(C)C)nc(/N=C(\N)Nc2ccc(Cl)c(C(F)(F)F)c2)n1`: the growth is -67.1% (active) in assay [1]; -32.1% (active) in [2]; -51.9% (active) in assay [3]; -95.4% (active) in assay [4]; -84.7% (active) in [5]; -93.5% (active) in assay [6]. In addition, the growth in [7] is -81.1% (active); in [8] it was -89.5% (active); in assay [9], -99.7% (active); in assay [10], -71.3% (active).

As for `COc1cc(C(=O)N2CCN(C(=O)c3cc(OC)c(OCc4ccccc4)cc3N)CC2)c(N)cc1OCc1ccccc1`, the growth in assay [1] was 86.8%; in [2] it was 122%; in assay [3], 99.3%; in assay [4] it was 108%; in assay [5], 115%; in [6] it was 86.1%. The growth in assay [7] is 103%; in assay [8], 107%; in assay [9] it was 104%; in assay [10], 115%.

For the molecule `O=C(Nc1ccc(-n2ccc3c(NC(=O)c4ccccc4)nccc32)cc1)Nc1ccc(Cl)c(Cl)c1`, the growth in assay [1] is 42.4%; in assay [2], 68%; in [3], -5.58% (active); in assay [4], -58.1% (active); in [5], -65.4% (active); in [6] it was -6.97% (active). Also, the growth in assay [7] was -58.6% (active); in assay [8] it was -75.8% (active); in [9] it was -84% (active); in [10] it was -53.4% (active).

As for `COc1ccc(/C=C/C(=O)/C=C(/C=C/c2ccc(OC)c(OC)c2OC)OB(F)F)c(OC)c1OC`, the growth is 37.3% in assay [1]; 75.6% in [2]; 91.8% in assay [3]; 70.4% in assay [4]; 43.6% in assay [5]; 79.5% in assay [6]. In addition, the growth in assay [7] is 16.3%; in assay [8] it was 55.7%; in assay [9] it was 14.1%; in assay [10], 7.86% (active).

As to `CC/C(=C(\CC)c1ccc(OCCN(CC)CC)cc1)c1ccc(OCCN(CC)CC)cc1`, the growth in assay [1] was 40.7%; in assay [2] it was 62.7%; in assay [3] it was 60.7%; in [4], 36.9%; in [5], 31.8%; in assay [6], -10.2% (active). In addition, the growth in assay [7] was 16.2%; in [8] it was 37.1%; in assay [9], 22%; in assay [10] it was 4.87% (active).

On to `Cc1cccc(NCS(=O)(=O)O)c1`, for which the growth in assay [1] is 99.5%; in assay [2], 97.1%; in assay [3] it was 106%; in assay [4], 92.4%; in assay [5] it was 105%; in assay [6], 99.4%. The growth in assay [7] is 90.9%; in assay [8] it was 75%; in assay [9], 103%; in assay [10], 103%.

As to `O=[N+]([O-])c1ccc(NS(=O)(=O)c2ccccc2)c2ccccc12`, the growth in [1] was 34.3%; in assay [2] it was 59.4%; in assay [3] it was 71.9%; in assay [4] it was 50.6%; in [5], 38.2%; in assay [6], 1.99% (active). The growth was 18.2% in assay [7], 57.1% in assay [8], 51.5% in assay [9] and 59.1% in assay [10].

For `Oc1ccccc1/C=N/c1ccccn1`, the growth in assay [1] is 220%; in [2] it was 107%; in [3] it was 132%; in [4] it was 112%; in assay [5] it was 112%; in assay [6] it was 76.9%. In addition, the growth in [7] was 92%; in assay [8] it was 104%; in assay [9] it was 158%; in assay [10], 85.7%.

For `OCc1cn(-c2ccc(Cl)cc2)nc1-c1ccc(O)cc1`, the growth in [1] is 96.7%; in assay [2], 96.9%; in [3], 85.8%; in [4] it was 81.9%; in assay [5], 106%; in [6], 136%. For the same molecule, the growth in assay [7] is 71.2%; in assay [8], 90.1%; in assay [9], 93.4%; in [10] it was 115%.

Regarding `COc1ccc(-c2ccc(NC(=O)Nc3ccc(Cl)c(C(F)(F)F)c3)c(C)n2)cc1`, the growth was 30.9% in [1]; 65.2% in [2]; 71.4% in [3]; 62.1% in assay [4]; 30.9% in assay [5]; 27% in [6]. Besides, the growth was 24.8% in assay [7], 38.7% in [8], 56.1% in assay [9] and 80.1% in [10].

As to `COc1ccc2c(c1)nnn1c3ncccc3c(N=O)c21`, the growth in assay [1] was -23.8% (active); in [2], -57.7% (active); in assay [3], 31%; in [4], -41.7% (active); in assay [5], -70% (active); in [6] it was -49.2% (active). The growth in assay [7] is -85.7% (active); in [8] it was 6.65% (active); in assay [9], -63.1% (active); in [10], -61% (active).

For the molecule `COc1ccc(CCNC=O)cc1OC`, the growth in assay [1] was 101%; in [2], 89.1%; in assay [3] it was 96.4%; in [4], 107%; in [5] it was 102%; in assay [6] it was 93.4%. Also, the growth is 131% in [7], 107% in assay [8], 99.2% in assay [9] and 96.3% in assay [10].

In the case of `O=C1c2ccccc2C(=O)c2c(NCCN=Cc3c(O)ccc4ccccc34)cccc21`, the growth in assay [1] was 92.9%; in assay [2], 91.7%; in assay [3] it was 91.4%; in assay [4], 47%; in [5], 88.7%; in assay [6], 37.9%. The growth in assay [7] was 84.7%; in assay [8], 19.9%; in assay [10], 85.3%.

As for `CN1C(=O)C2(SCC(C(=O)NCC(=O)OC(C)(C)C)N2C(=O)C2CCCCC2)c2ccccc21` (stereo not drawn), the growth in assay [1] is 94.4%; in assay [2] it was 91.6%; in assay [3], 95.3%; in assay [4], 95%; in assay [5], 102%; in [6], 85.8%. In addition, the growth in assay [7] is 80.9%; in assay [8] it was 95.2%; in assay [9] it was 94.7%; in [10] it was 99.9%.

Turning to `COc1ccc(-c2cnc(-c3ccc(F)cc3)[nH]2)cc1`, the growth in assay [1] is 88.2%; in assay [2], 85.4%; in assay [3], 213%; in assay [4] it was 46.5%; in assay [5], 103%; in [6], 82.5%. Moreover, the growth in assay [7] was 85.9%; in assay [8], -55.7% (active); in assay [10], 111%.

On to `Nn1c(CN2CCN(c3cc4c(cc3F)c(=O)c(C(=O)O)cn4C3CC3)CC2)n[nH]c1=S`, for which the growth is 95.2% in [1]; 107% in assay [2]; 93.3% in assay [3]; 96.4% in assay [4]; 109% in assay [5]; 116% in [6]. For the same molecule, the growth in assay [7] was 85.8%; in [8], 101%; in [9], 97.3%; in assay [10], 121%.
